The values that follow come from PubChem BioAssay (NCI).

Compounds without any hit were thinned out: in the full panel of roughly 79,000, 15% have a hit. A number with no mark means an inactive call. Calls of active or inactive are those of the source. Cut-off read from the data, not from the text of the source: active = growth inhibition above about 70%; inactive = the rest.

Assay [1] is described as follows: NCI Yeast Anticancer Drug Screen. Data for the rad50 strain (AID 155).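 Note: 0% = growth of vehicle-only cultures of the same strain.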 Particulars: S. cerevisiae rad50 strain growth inhibition, hits give high values. The method in brief: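 Inhibition values express reduced yeast growth in compound-treated cultures relative to vehicle-treated controls.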
A short description of assay [2]: NCI Yeast Anticancer Drug Screen. Data for the mec2-1 strain (AID 157). Particulars: S. cerevisiae mec2-1 strain, hits give high values. The method in brief:
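Readout is yeast growth inhibition, normalised to vehicle-treated controls, in the mec2-1 strain exposed to compound.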

The nature of assay [3]: NCI Yeast Anticancer Drug Screen. Data for the sgs1 mgt1 strain (AID 161).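 Note: 0% = growth of cultures given vehicle only.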 Particulars: S. cerevisiae sgs1 mgt1 strain, hits give high values. The method in brief:
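Compounds are added to genetically altered yeast, and growth is compared with cultures given vehicle alone to give percent inhibition.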

The nature of assay [4]: NCI Yeast Anticancer Drug Screen. Data for the cln2 rad14 strain (AID 165).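 Note: 0% = growth equal to vehicle treated cultures.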 The note with it: S. cerevisiae cln2 rad14 strain, hits give high values. The gist of the method: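 Relative to vehicle controls, growth inhibition of compound-treated cln2 rad14 yeast was recorded.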
Assay [5] in a line: NCI Yeast Anticancer Drug Screen. Data for the bub3 strain (AID 167). The note with it: S. cerevisiae bub3 mutant strain, hits give high values. The gist of the method: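 Steps: expose the mutant yeast strain to compound; grow alongside vehicle-treated cultures; measure growth; express inhibition against the vehicle cultures.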
The nature of assay [6]: NCI Yeast Anticancer Drug Screen. Data for the mlh1 rad18 strain (AID 175). Particulars: S. cerevisiae mlh1 rad18 strain growth inhibition, hits give high values. The method in brief: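 Test agents were incubated with a yeast strain of defined genotype (DNA damage repair defect). Inhibition of growth was derived by comparison with vehicle-exposed cultures.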
Setting [7] is: at 5.0 µM (retest, dose inferred, filed as 0.5).
Setting [8] is: at 50.0 µM (retest, dose inferred, filed as 5.0).

For the compound `O=C1C=CC(=O)N1C1CCCCC1`, the growth inhibition in assay [1] (setting [7]) was 93% (active); in assay [1] (setting [8]), 99% (active); in assay [1] (at 50.0 µM), 99.6% (active); in assay [2] (setting [7]), 60%; in assay [2] (setting [8]) it was 100% (active); in assay [2] (at 50.0 µM), 99.7% (active). Besides, the growth inhibition was 95% (active) in assay [3] (setting [7]); 99% (active) in assay [3] (setting [8]); 99.5% (active) in assay [3] (at 50.0 µM); 30% in assay [4] (setting [7]); 99% (active) in assay [4] (setting [8]); 99.8% (active) in assay [4] (at 50.0 µM). Further, the growth inhibition is 90% (active) in assay [5] (setting [7]); 99% (active) in assay [5] (setting [8]); 99.7% (active) in assay [5] (at 50.0 µM); 98% (active) in assay [6] (setting [7]); 99% (active) in assay [6] (setting [8]); 99.6% (active) in assay [6] (at 50.0 µM).

As to `COc1ccc(C(=O)C(CN2CCCC2)CN2CCCC2)cc1`, the growth inhibition in assay [1] (setting [7]) was -1%; in assay [1] (setting [8]) it was 75% (active); in assay [1] (at 50.0 µM), 47.6%; in assay [2] (setting [7]), 4%; in assay [2] (setting [8]) it was 88% (active); in assay [2] (at 50.0 µM), 88.1% (active). The growth inhibition in assay [3] (setting [7]) is -5%; in assay [3] (setting [8]) it was 82% (active); in assay [3] (at 50.0 µM), 44%; in assay [4] (setting [7]), 2%; in assay [4] (setting [8]), 54%; in assay [4] (at 50.0 µM), 7.4%. Also, the growth inhibition in assay [5] (setting [7]) is -5%; in assay [5] (setting [8]) it was 81% (active); in assay [5] (at 50.0 µM) it was 59.5%; in assay [6] (setting [7]) it was 3%; in assay [6] (setting [8]), 79% (active); in assay [6] (at 50.0 µM), 69.3%.

Regarding `N#Cc1c(-c2ccc(Cl)cc2)c(-c2ccc(Cl)cc2)nn(CCOC(=O)CCC(=O)O)c1=O`, the growth inhibition in assay [1] (setting [7]) was 8%; in assay [1] (setting [8]), 76% (active); in assay [1] (at 50.0 µM), 89% (active); in assay [2] (setting [7]), -3%; in assay [2] (setting [8]), 76% (active); in assay [2] (at 50.0 µM), 88.8% (active). The growth inhibition in assay [3] (setting [7]) is 22%; in assay [3] (setting [8]) it was 66%; in assay [3] (at 50.0 µM), 78.1% (active); in assay [4] (setting [7]), -3%; in assay [4] (setting [8]) it was 86% (active); in assay [4] (at 50.0 µM) it was 85.2% (active). The growth inhibition in assay [5] (setting [7]) was 16%; in assay [5] (setting [8]), 83% (active); in assay [5] (at 50.0 µM), 84% (active); in assay [6] (setting [7]) it was 8%; in assay [6] (setting [8]), 81% (active); in assay [6] (at 50.0 µM) it was 87% (active).

For `Cc1ccc(S(=O)(=O)N(c2ccccc2-c2ccccc2)C(C)C(=O)O)cc1` (stereo not given), the growth inhibition in assay [1] (setting [7]) is 2%; in assay [1] (setting [8]), 67%; in assay [1] (at 50.0 µM) it was 92.3% (active); in assay [2] (setting [7]) it was 13%; in assay [2] (setting [8]) it was 80% (active); in assay [2] (at 50.0 µM), 88.3% (active). Also, the growth inhibition in assay [3] (setting [7]) is 20%; in assay [3] (setting [8]) it was 62%; in assay [3] (at 50.0 µM), 96% (active); in assay [4] (setting [7]), 3%; in assay [4] (setting [8]), 76% (active); in assay [4] (at 50.0 µM) it was 91.5% (active). For the same compound, the growth inhibition in assay [5] (setting [7]) was 4%; in assay [5] (setting [8]), 66%; in assay [5] (at 50.0 µM), 82.5% (active); in assay [6] (setting [7]) it was 5%; in assay [6] (setting [8]), 87% (active); in assay [6] (at 50.0 µM), 94.3% (active).

Regarding `O=C(Nc1ccc(S(=O)(=O)NC2CCCCC2)cc1)OCc1ccccc1`, the growth inhibition in assay [1] (setting [7]) is 91% (active); in assay [1] (setting [8]), 17%; in assay [1] (at 50.0 µM), 57%; in assay [2] (setting [7]), 99% (active); in assay [2] (setting [8]), 26%; in assay [2] (at 50.0 µM), 9.85%. Besides, the growth inhibition in assay [3] (setting [7]) is 100% (active); in assay [3] (setting [8]), 12%; in assay [3] (at 50.0 µM), 73% (active); in assay [4] (setting [7]) it was 28%; in assay [4] (setting [8]) it was -10%; in assay [4] (at 50.0 µM) it was 30.7%. Also, the growth inhibition is 99% (active) in assay [5] (setting [7]); 43% in assay [5] (setting [8]); 28.4% in assay [5] (at 50.0 µM); 91% (active) in assay [6] (setting [7]); 30% in assay [6] (setting [8]); 54.6% in assay [6] (at 50.0 µM).

In the case of `S=C(NCCNC(=S)[S][Sn]([c]1ccccc1)([c]1ccccc1)[c]1ccccc1)[S][Sn]([c]1ccccc1)([c]1ccccc1)[c]1ccccc1`, the growth inhibition in assay [1] (setting [7]) is 97% (active); in assay [1] (setting [8]), 93% (active); in assay [1] (at 50.0 µM), 89.8% (active); in assay [2] (setting [7]), 98% (active); in assay [2] (setting [8]), 96% (active); in assay [2] (at 50.0 µM), 90.8% (active). The growth inhibition was 97% (active) in assay [3] (setting [7]); 94% (active) in assay [3] (setting [8]); 91.5% (active) in assay [3] (at 50.0 µM); 96% (active) in assay [4] (setting [7]); 93% (active) in assay [4] (setting [8]); 87.9% (active) in assay [4] (at 50.0 µM). Besides, the growth inhibition is 98% (active) in assay [5] (setting [7]); 94% (active) in assay [5] (setting [8]); 90% (active) in assay [5] (at 50.0 µM); 98% (active) in assay [6] (setting [7]); 91% (active) in assay [6] (setting [8]); 89.8% (active) in assay [6] (at 50.0 µM).

With `O=c1[nH]ccc(CNC23CC4CC(CC(C4)C2)C3)c1O`, the growth inhibition in assay [1] (setting [7]) was 5%; in assay [1] (setting [8]), 11%; in assay [1] (at 50.0 µM), 49.9%; in assay [2] (setting [7]), 10%; in assay [2] (setting [8]), 33%; in assay [2] (at 50.0 µM), 21.4%. Besides, the growth inhibition in assay [3] (setting [7]) is 18%; in assay [3] (setting [8]), 67%; in assay [3] (at 50.0 µM), 61.9%; in assay [4] (setting [7]), 10%; in assay [4] (setting [8]) it was 11%; in assay [4] (at 50.0 µM), 39.9%. In addition, the growth inhibition in assay [5] (setting [7]) is 7%; in assay [5] (setting [8]), 49%; in assay [5] (at 50.0 µM), 36.4%; in assay [6] (setting [7]) it was 6%; in assay [6] (setting [8]), 38%; in assay [6] (at 50.0 µM) it was 81.5% (active).

For `CS(=O)(=O)c1nc(Cl)c(Cl)c(C#N)c1Cl`, the growth inhibition in assay [1] (setting [7]) is 50%; in assay [1] (setting [8]), 99% (active); in assay [1] (at 50.0 µM) it was 98.3% (active); in assay [2] (setting [7]) it was 76% (active); in assay [2] (setting [8]), 99% (active); in assay [2] (at 50.0 µM), 98.9% (active). In addition, the growth inhibition is 66% in assay [3] (setting [7]); 99% (active) in assay [3] (setting [8]); 99.2% (active) in assay [3] (at 50.0 µM); 23% in assay [4] (setting [7]); 99% (active) in assay [4] (setting [8]); 84.5% (active) in assay [4] (at 50.0 µM). For the same compound, the growth inhibition in assay [5] (setting [7]) was 88% (active); in assay [5] (setting [8]), 99% (active); in assay [5] (at 50.0 µM), 99.2% (active); in assay [6] (setting [7]), 85% (active); in assay [6] (setting [8]) it was 99% (active); in assay [6] (at 50.0 µM), 99% (active).

Turning to `CNc1ccc(N)cc1`, the growth inhibition in assay [1] (setting [7]) is 6%; in assay [1] (setting [8]) it was -9%; in assay [1] (at 50.0 µM), -15.1%; in assay [2] (setting [7]) it was -2%; in assay [2] (setting [8]), -5%; in assay [2] (at 50.0 µM), 21.6%. Moreover, the growth inhibition was -8% in assay [3] (setting [7]); -2% in assay [3] (setting [8]); -3.85% in assay [3] (at 50.0 µM); 5% in assay [4] (setting [7]); 1% in assay [4] (setting [8]); 26.4% in assay [4] (at 50.0 µM). In addition, the growth inhibition in assay [5] (setting [7]) is 9%; in assay [5] (setting [8]), 8%; in assay [5] (at 50.0 µM) it was 7.1%; in assay [6] (setting [7]), 0%; in assay [6] (setting [8]), -5%; in assay [6] (at 50.0 µM), -15.2%.

`CC1OC2CC(=O)OC2C2=C1C(=O)c1c(O)cccc1C2=O` (stereo not given): the growth inhibition in assay [1] (setting [7]) was 99% (active); in assay [1] (setting [8]) it was 99% (active); in assay [1] (at 50.0 µM), 91.8% (active); in assay [2] (setting [7]), 100% (active); in assay [2] (setting [8]), 99% (active); in assay [2] (at 50.0 µM), 93% (active). The growth inhibition in assay [3] (setting [7]) was 99% (active); in assay [3] (setting [8]), 99% (active); in assay [3] (at 50.0 µM), 92.6% (active); in assay [4] (setting [7]), 99% (active); in assay [4] (setting [8]), 99% (active); in assay [4] (at 50.0 µM), 91.4% (active). For the same compound, the growth inhibition in assay [5] (setting [7]) is 99% (active); in assay [5] (setting [8]) it was 99% (active); in assay [5] (at 50.0 µM), 91.4% (active); in assay [6] (setting [7]), 99% (active); in assay [6] (setting [8]) it was 99% (active); in assay [6] (at 50.0 µM), 91.7% (active).
